Assay results from PubChem BioAssay AID1851 (National Center for Advancing Translational Sciences (NCATS), 2009).
The campaign covered roughly 16,000 compounds. About 2,600 (16%) were called active. About 20% were inconclusive and are not listed. The list is a sample of the results. A number with no mark means an inactive call. The call rests on the fitted dose curve; in most records, active means well fitted curve in the direction sought with a large enough effect; inconclusive means small, poorly fitted or top-dose-only effect, or effect the other way; inactive means no such curve, though single readings can be large or run the other way.

What follows are molecules tested against Cytochrome P450 2D6 (Homo sapiens) (UniProt P10635) (assay: Cytochrome panel assay with activity outcomes). Conditions: recombinant CYP, pro-luciferin dealkylation, luminescence, p450-cyp2d6; series mostly up to 57.1 µM; activity, negative = inhibition: at the top concentration.
On the % scale 0 is the no-effect control and ±100 the full control effect.

Sequence of Cytochrome P450 2D6 (Homo sapiens) (P10635 whole entry, looked up): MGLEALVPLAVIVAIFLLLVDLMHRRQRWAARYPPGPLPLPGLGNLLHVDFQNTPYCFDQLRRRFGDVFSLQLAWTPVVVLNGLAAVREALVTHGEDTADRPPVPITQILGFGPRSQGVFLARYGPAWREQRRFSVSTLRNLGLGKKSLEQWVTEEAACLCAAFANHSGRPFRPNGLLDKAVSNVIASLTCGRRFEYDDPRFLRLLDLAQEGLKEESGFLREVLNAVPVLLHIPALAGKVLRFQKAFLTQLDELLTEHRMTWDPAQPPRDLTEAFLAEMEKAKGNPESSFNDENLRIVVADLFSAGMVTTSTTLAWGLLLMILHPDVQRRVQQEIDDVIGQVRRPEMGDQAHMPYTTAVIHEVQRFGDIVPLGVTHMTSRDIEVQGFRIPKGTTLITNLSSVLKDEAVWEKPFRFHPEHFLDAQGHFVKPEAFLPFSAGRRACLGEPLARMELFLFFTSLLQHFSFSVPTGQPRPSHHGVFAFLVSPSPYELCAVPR

SMILES	activity, negative = inhibition	AC50
CSc1nc(C)c(CCOC(=O)c2cccc(C)c2)c(=O)[nH]1	-2.28%	–
Cc1ccc(/C=C/c2ccc(=O)n(Cc3ccc(Cl)cc3Cl)n2)cc1	7.32%	–
Cc1cc(C=O)c(C)n1-c1ccc(N2CCCCC2)c([N+](=O)[O-])c1	27.9%	–
CCc1ccc2c(c1)cc(CN(C(=S)Nc1cccc(C)c1)C1CC1)c1nnnn12	-0.638%	–
O=C(Nc1cc(Sc2ccccn2)cc([N+](=O)[O-])c1)c1ccc([N+](=O)[O-])cc1	-16.7%	–
NS(=O)(=O)c1ccc(NC(=O)Nc2cccc3ccccc23)cc1	-5.78% [at 11.4 µM]	–
O=[N+]([O-])c1ccc(-c2cnc(SCc3ccccc3Cl)[nH]2)cc1	–	12.6 µM (active)
O=C(CSc1nc2ccccc2[nH]1)Nc1c(F)cccc1F	-12.7%	–
Cc1cccc(-n2nnc3cnn(C)c3c2=O)c1	23.6%	–
C[C@H](NC(=O)/C(C#N)=C/c1ccc(O)c(O)c1)c1ccccc1	-20.2%	–
Cc1cccc(/C=N\Nc2cn[nH]c(=O)c2Cl)c1	-13%	–
O=C(CSCc1cccc(Br)c1)N/N=C/c1ccc2c(c1)OCO2	–	2 µM (active)
COc1ccccc1N1CCN(c2nc(-c3ccccc3)cc(C(F)(F)F)n2)CC1	-3.52%	–
N#CC(C#N)=CNCCN1CCN(C=C(C#N)C#N)CC1	5.03% [at 11.4 µM]	–
CN1c2ccccc2Oc2c(c(=O)n(C)c(=O)n2C)C1c1cccc([N+](=O)[O-])c1 (configuration not stated)	14.5%	–
O=C(NNS(=O)(=O)c1ccccc1)c1cccnc1	14.2% [at 11.4 µM]	–
Cc1nn(C(=O)c2ccco2)c(C)c1Sc1ccccc1	-15.5%	–
O=C(NC(=S)NNC(=O)c1cccs1)c1ccco1	-0.979%	–
CC(Oc1ccc(Cl)cc1)C(=O)/C=C/N(C)C (configuration not stated)	5.98%	–
CNc1nc(C)cc(C)c1S(=O)(=O)c1ccc(Cl)cc1	9.79%	–
NC([N-]/N=C/c1ccccn1)=[S]=[Fe].O=S(=O)(O)O	8.09% [at 11.4 µM]	–
COc1cc(CNCCc2ccccc2)ccc1OCC(=O)NC(C)(C)C	–	3.16 µM (active)
N=C1CCC[C@@H]1C(=S)SCCC(N)=O	0.37% [at 11.4 µM]	–
COc1ccc(Nc2nnc(-c3ccc(N4CCOCC4)c([N+](=O)[O-])c3)c3ccccc23)cc1	-21.6%	–
CCNc1ncc2nc(C)c(=O)n(CCc3ccccc3)c2n1	-11.9%	–
Cc1cc(NC(=O)CSc2nc3ccsc3c(=O)n2Cc2ccccn2)n[nH]1	-20.4%	–

SMILES	activity, negative = inhibition	AC50
O=c1c(-c2ccc(F)cc2)nc2cnc(N3CCOCC3)nc2n1Cc1cccs1	-3.77%	–
O=c1[nH]c2ccccc2c2ccccc12	6.83%	–
NC(N)=N[C@H](CCC(=O)O)C(=O)O	0.897%	–
Cc1ccc(CS(=O)(=O)Cc2ccc(C(=O)NCC3CCCO3)o2)cc1 (configuration not stated)	-6.61%	–
O=C(NC1(C(F)(F)F)C(=O)Nc2c1c(=O)[nH]c(=O)n2-c1ccc(F)cc1)c1cccnc1 (configuration not stated)	7.79%	–
COc1cccc(-c2cncnc2NC2CCNCC2)c1	-13.3%	–
O=C1c2cccc3cccc(c23)C(=O)N1CC1CCN(CC(O)COc2ccc3ccccc3c2)CC1 (configuration not stated)	–	0.708 µM (active)
COc1ccc(C(=O)OC(C)CN2CCN(C)CC2)cc1OC (configuration not stated)	–	3.55 µM (active)
CO[C@H]1COC(=O)[C@H]2CCCN2C(=O)C/C=C\[C@@H](C)[C@H](OC)COC(=O)C/C=C\[C@@H]1C	-7.59% [at 11.4 µM]	–
Cc1ccc(SCc2ccc(C(=O)NCc3ccncc3)cc2)cc1	–	0.0447 µM (active)
COC(=O)[C@@H]1CC[C@H](C)[C@@H](c2ccc(C)cc2)N1C(=O)c1ccc(/C=N\O[C@@H](C)c2cn([C@H]3COC[C@H]3O)nn2)cc1	-10% [at 11.4 µM]	–
COCCCNC(=O)C1CC(=O)N(Cc2ccc(OC)cc2)C1 (configuration not stated)	-5.7%	–
COc1cccc(Nc2ncc3nc(CCc4ccccc4)c(=O)n(Cc4cccs4)c3n2)c1	-5.85%	–
Cn1cnc([N+](=O)[O-])c1Sc1nc(N)nc2c1ncn2[C@H]1C[C@H](O)[C@@H](CO)O1	4.56% [at 11.4 µM]	–
Cc1ccc(S(=O)(=O)N2CCN(C(=O)CN3CCN(C)CC3)C2)cc1	1.72%	–
CCOC(=O)CSc1nnc(Cc2cc(=O)[nH]c(=O)[nH]2)n1-c1cccc(OC)c1	0.419%	–
Cc1ccc(-c2ccc(CCC(=O)O)n2CC2CCCO2)cc1 (configuration not stated)	-24.3%	–
CC1=NC(C)(C)Cc2ccccc21	–	14.1 µM (active)
CCNc1ncc2nc(-c3cccc(C#N)c3)c(=O)n(CCC#N)c2n1	–	0.0316 µM (active)
Cc1cc(=O)oc(C)c1C(=O)NCc1ccccc1	-2.69%	–
C[N+](C)(CCCCCC[N+](C)(C)CCCN1C(=O)c2cccc3cccc(c23)C1=O)CCCN1C(=O)c2cccc3cccc(c23)C1=O	-5.79%	–
C#CCCCO/N=C1/C[C@@H](O)[C@@H](O)[C@@H]2[C@@H]3C(=O)N([C@@H](C)c4ccccc4)C(=O)[C@H]3CC[C@@H]12	-9.9% [at 11.4 µM]	–
COC(=O)[C@H]1C[C@@H]1[C@H](NC(=O)c1cc(C)on1)c1ccccc1	-6.31%	–
COc1ccc(NC(=O)N2CCCC3(CCN(C(=O)c4c(C)noc4C)CC3)C2)cc1	–	10 µM (active)
CC(C)CC(C(=O)OCC(=O)Nc1ncc(Cl)cc1Cl)N1C(=O)c2ccccc2C1=O (configuration not stated)	–	25.1 µM (active)
COc1ccc(CCN2C(=O)C(Oc3ccccc3C)C2c2ccc3c(c2)OCO3)cc1OC (configuration not stated)	–	14.1 µM (active)

SMILES	activity, negative = inhibition	AC50
COc1ccc(Cl)cc1NC(=O)C12CCC(C)(C(=O)O1)C2(C)C (configuration not stated)	-4.4%	–
Cc1cc(-c2cccc([N+](=O)[O-])c2)nc2ccc3ccccc3c12	1.13%	–
O=P(O)(O)O[C@@H]1O[C@H](CO)[C@@H](O)[C@H](O)[C@@H]1O	9.85% [at 11.4 µM]	–
Cc1ccc(C(=O)N/N=C\c2ccc[nH]2)cc1[N+](=O)[O-]	-6.03%	–
CCCN(CCC)CCCNC(=O)c1cc2cc3ccc(OC)cc3nc2o1	-16.6%	–
O=C(Cc1ccc(Cl)cc1)NNC(=O)Nc1cccc2ccccc12	0.421%	–
CN(C)c1ccc(-c2nccc(NCc3ccccc3)n2)cc1	–	3.16 µM (active)
CO[C@@H]1COC(=O)[C@H](CCSC)NC(=O)C/C=C\[C@@H](C)COC(=O)[C@@H]2CCCN2C(=O)C/C=C\[C@H]1C	11.2% [at 11.4 µM]	–
COc1ncc2nc(-c3cn(C)c4ccccc34)c(=O)n(CCC#N)c2n1	-0.812%	–
O=C(Oc1ccc(OC(=O)c2ccco2)c(S(=O)(=O)c2ccc(Br)cc2)c1)c1ccco1	5.11%	–
Cc1noc(C)c1C(=O)N1CCC[C@@]2(CCN(c3ccccc3)C2)C1	-15%	–
Cc1ccc(Cn2cccc(NC(=O)NCc3ccccc3)c2=O)cc1	3.4%	–
O=C(O)/C=C/C(=O)Nc1ccc(F)cc1F	22.9%	–
CC(=O)N1N=C(c2cccc([N+](=O)[O-])c2)OC1c1ccc(Cl)cc1Cl (configuration not stated)	-23.4%	–
CCC(C#CCN1CCCCC1)(CC)OCCC#N	–	inactive
Cc1cc(Br)ccc1NCc1ccccn1	–	15.8 µM (active)
O=C(NCC1CCCO1)c1nn2c(c1Cl)NC(c1ccc(F)cc1)CC2C(F)(F)F (configuration not stated)	1.28%	–
COc1cc(/C=N/NC(=O)c2cccc([N+](=O)[O-])c2)ccc1OCc1ccc(C)cc1	-1.87%	–
Cn1cc(-c2nc3cnc(Oc4ccccc4)nc3n(CCC#N)c2=O)c2ccccc21	2.05%	–
CCOc1ccc(NC(=O)c2oc3ccccc3c2NC(=O)CC)cc1	-24.9%	–
Cc1ccc(C(=O)COC(=O)c2ccc3c(c2)C(=O)N(c2cccc4ncccc24)C3=O)cc1C	7.13%	–
O=C1C=C(NCC2CCCO2)C2(CCCCC2)O1 (configuration not stated)	10.7%	–
COc1ccc2sc3ccccc3c(=O)c2c1OC	-15.6%	–
CC(=O)OC[C@H]1O[C@@H](O/N=C(\C)CCN2CCCCc3nc(C)c(C)cc32)[C@H](OC(C)=O)[C@@H](OC(C)=O)[C@H]1OC(C)=O	–	3.98 µM (active)
C1CCc2c(nc3nnnn3c2NC2CCCC2)C1	-12.2%	–
O=C(NCC(=O)N(c1ccccc1)C(C(=O)NC1CCCC1)c1cccnc1)c1cccs1 (configuration not stated)	-6.98%	–

SMILES	activity, negative = inhibition	AC50
CCc1nc(SCC(=O)c2ccc(Cl)s2)c2oc3ccccc3c2n1	17.7%	–
COc1ccccc1/C=N/NC(=O)CC(=O)Nc1ccc(Cl)c(Cl)c1	–	28.2 µM (active)
Cc1ccc(OC(=O)N2CCOCC2)cc1	–	inactive
COc1ccccc1C(=O)Nc1cc2c(ccc3ccccc32)oc1=O	-3.7%	–
CC(C)=CCC/C(C)=C/CO/N=C1/C[C@@H](O)[C@@H](O)[C@@H]2[C@@H]3C(=O)N(Cc4ccccc4)C(=O)[C@H]3CC[C@@H]12	15% [at 11.4 µM]	–
Cn1c(/C=N/NC(=O)c2ccccc2Br)nc2ccccc21	-16.1%	–
Cc1ccc(N(Cc2ccccc2)Cc2ccccc2)cc1	0.619% [at 11.4 µM]	–
CN1CCN(c2ncncc2-c2ccc(N(C)C)cc2)CC1	–	10 µM (active)
O=c1c(Cl)c(N2CCN(S(=O)(=O)c3ccc(F)cc3)CC2)cnn1-c1cccc(Cl)c1	0.0421%	–
O=S(=O)(c1ccccc1)N1CCC2(CCCN(Cc3nccs3)C2)CC1	12%	–
CC(c1ccccc1C(O)c1ccccc1)N(C)C (configuration not stated)	-28.5%	–
CCc1cc2c(=O)c(-c3cnn(-c4ccccc4)c3)coc2c(CN2CCOCC2)c1O	-19.9%	–
O=C(CCCN1C(=O)C2C3C=CC(C3)C2C1=O)N1CCN(c2ccccc2)CC1 (configuration not stated)	0.827%	–
CC(=O)Nc1ccc(NCN2C(=O)C3C4CCC(C4)C3C2=O)cc1 (configuration not stated)	19.6%	–
COc1ccccc1OCCn1cc(C(=O)c2ccco2)c2ccccc21	-27.9%	–
COc1ccc(C(=O)NNC(=O)CSc2nnc(COc3ccc4ccccc4c3)n2C)cc1	-0.0652%	–
Nc1cc(N)nc(SCC(=O)NNC(=O)c2ccc(Cl)cc2)n1	5.53%	–
C/C(CCN1CCc2nc(-c3ccccc3)c(-c3ccccc3)cc2C1)=N\O[C@@H](C)CN1CCCCc2nc(C)c(C)cc21	-4.1% [at 11.4 µM]	–
CCN1C(=O)[C@H]2[C@H]3[C@H](O)[C@H](O)C/C(=N/OCC[C@H]4C=C[C@H](OC(C)=O)[C@@H](COC(C)=O)O4)[C@@H]3CC[C@@H]2C1=O	-11.1% [at 11.4 µM]	–
c1cncc(-c2nc(NCCN3CCOCC3)c3ccccc3n2)c1	–	10 µM (active)
CCN(CC)S(=O)(=O)c1cccc2c(N(C)C)cccc12	-11.4%	–
Cc1nn(Cc2c(Cl)cccc2Cl)c(C)c1NC(=O)c1cnn2c(C(F)F)cc(-c3ccccc3)nc12	-9.88%	–
CC1(C)CC(=O)c2c(Cc3ccccc3)n[nH]c2C1	10.2%	–
CN1CCC2(CC1)CCN(C(=O)c1cc(C(F)(F)F)cc(C(F)(F)F)c1)CC2	0.0116%	–
